target: AgAbp1; test: SPOT peptide array binding signal intensity (averaged, normalized) (arbitrary units (background-subtracted, floor 0; scale differs between SH3 domains)); higher = stronger binding of the SH3 domain to the peptide
Method in brief: (§1)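 GST-fused SH3 domains from four yeast species were expressed in E. coli BL21(DE3), purified on glutathione Sepharose and incubated at 10 μg/ml overnight at 4°C in TBS-based blocking buffer on cellulose membranes carrying synthetic 15-mer peptides, with cysteines replaced by serines. Bound protein was detected with anti-GST antibody, an HRP anti-mouse secondary and luminol, then imaged and quantified with Genespotter. Binding signal is the normalized, background-subtracted spot intensity averaged over replicates, in arbitrary units that differ between domains.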

| Binder | SPOT peptide array binding signal intensity |
| --- | --- |
| HPRFVSPRIPSRIVK | 258 |

target: AgBbc1; test: as above
Method in brief: as §1

| Binder | SPOT peptide array binding signal intensity |
| --- | --- |
| HPRFVSPRIPSRIVK | 502 |

target: AgBem1-D1; test: as above
Method in brief: as §1

| Binder | SPOT peptide array binding signal intensity |
| --- | --- |
| HPRFVSPRIPSRIVK | 182 |

target: AgBzz1-D1; test: as above
Method in brief: as §1

| Binder | SPOT peptide array binding signal intensity |
| --- | --- |
| HPRFVSPRIPSRIVK | 185 |

target: AgBzz1-D2; test: as above
Method in brief: as §1

| Binder | SPOT peptide array binding signal intensity |
| --- | --- |
| HPRFVSPRIPSRIVK | 23.5 |

target: AgCyk3; test: as above
Method in brief: as §1

| Binder | SPOT peptide array binding signal intensity |
| --- | --- |
| HPRFVSPRIPSRIVK | 1 |

target: AgFus1; test: as above
Method in brief: as §1

| Binder | SPOT peptide array binding signal intensity |
| --- | --- |
| HPRFVSPRIPSRIVK | 239 |

target: AgHof1; test: as above
Method in brief: as §1

| Binder | SPOT peptide array binding signal intensity |
| --- | --- |
| HPRFVSPRIPSRIVK | 116 |

target: AgHse1; test: as above
Method in brief: as §1

| Binder | SPOT peptide array binding signal intensity |
| --- | --- |
| HPRFVSPRIPSRIVK | 176 |

target: AgLsb1; test: as above
Method in brief: as §1

| Binder | SPOT peptide array binding signal intensity |
| --- | --- |
| HPRFVSPRIPSRIVK | 138 |

target: AgLsb4; test: as above
Method in brief: as §1

| Binder | SPOT peptide array binding signal intensity |
| --- | --- |
| HPRFVSPRIPSRIVK | 28 |

target: AgMyo5; test: as above
Method in brief: as §1

| Binder | SPOT peptide array binding signal intensity |
| --- | --- |
| HPRFVSPRIPSRIVK | 11 |

target: AgNbp2; test: as above
Method in brief: as §1

| Binder | SPOT peptide array binding signal intensity |
| --- | --- |
| HPRFVSPRIPSRIVK | 390 |

target: AgRvs167; test: as above
Method in brief: as §1

| Binder | SPOT peptide array binding signal intensity |
| --- | --- |
| HPRFVSPRIPSRIVK | 12.3 |

target: AgSho1; test: as above
Method in brief: as §1

| Binder | SPOT peptide array binding signal intensity |
| --- | --- |
| HPRFVSPRIPSRIVK | 13 |

target: AgSla1-D1-D2; test: as above
Method in brief: as §1

| Binder | SPOT peptide array binding signal intensity |
| --- | --- |
| HPRFVSPRIPSRIVK | 62.5 |

target: AgSla1-D3; test: as above
Method in brief: as §1

| Binder | SPOT peptide array binding signal intensity |
| --- | --- |
| HPRFVSPRIPSRIVK | 32.5 |

target: CaAbp1-D1; test: as above
Method in brief: as §1

| Binder | SPOT peptide array binding signal intensity |
| --- | --- |
| HPRFVSPRIPSRIVK | 322 |

target: CaAbp1-D2; test: as above
Method in brief: as §1

| Binder | SPOT peptide array binding signal intensity |
| --- | --- |
| HPRFVSPRIPSRIVK | 83.5 |

target: CaBbc1; test: as above
Method in brief: as §1

| Binder | SPOT peptide array binding signal intensity |
| --- | --- |
| HPRFVSPRIPSRIVK | 1520 |

target: CaBem1-D1; test: as above
Method in brief: as §1

| Binder | SPOT peptide array binding signal intensity |
| --- | --- |
| HPRFVSPRIPSRIVK | 226 |

target: CaBzz1-D1; test: as above
Method in brief: as §1

| Binder | SPOT peptide array binding signal intensity |
| --- | --- |
| HPRFVSPRIPSRIVK | 255 |

target: CaBzz1-D2; test: as above
Method in brief: as §1

| Binder | SPOT peptide array binding signal intensity |
| --- | --- |
| HPRFVSPRIPSRIVK | 149 |

target: CaCyk3; test: as above
Method in brief: as §1

| Binder | SPOT peptide array binding signal intensity |
| --- | --- |
| HPRFVSPRIPSRIVK | 17 |

target: CaFus1; test: as above
Method in brief: as §1

| Binder | SPOT peptide array binding signal intensity |
| --- | --- |
| HPRFVSPRIPSRIVK | 373 |

target: CaHof1; test: as above
Method in brief: as §1

| Binder | SPOT peptide array binding signal intensity |
| --- | --- |
| HPRFVSPRIPSRIVK | 2 |

target: CaHse1; test: as above
Method in brief: as §1

| Binder | SPOT peptide array binding signal intensity |
| --- | --- |
| HPRFVSPRIPSRIVK | 25 |

target: CaLsb1; test: as above
Method in brief: as §1

| Binder | SPOT peptide array binding signal intensity |
| --- | --- |
| HPRFVSPRIPSRIVK | 1 |

target: CaLsb4; test: as above
Method in brief: as §1

| Binder | SPOT peptide array binding signal intensity |
| --- | --- |
| HPRFVSPRIPSRIVK | 933 |

target: CaMyo5; test: as above
Method in brief: as §1

| Binder | SPOT peptide array binding signal intensity |
| --- | --- |
| HPRFVSPRIPSRIVK | 13.8 |

target: CaNbp2; test: as above
Method in brief: as §1

| Binder | SPOT peptide array binding signal intensity |
| --- | --- |
| HPRFVSPRIPSRIVK | 428 |

target: CaRvs167; test: as above
Method in brief: as §1

| Binder | SPOT peptide array binding signal intensity |
| --- | --- |
| HPRFVSPRIPSRIVK | 230 |

target: CaRvs167-3; test: as above
Method in brief: as §1

| Binder | SPOT peptide array binding signal intensity |
| --- | --- |
| HPRFVSPRIPSRIVK | 5.75 |

target: CaSho1; test: as above
Method in brief: as §1

| Binder | SPOT peptide array binding signal intensity |
| --- | --- |
| HPRFVSPRIPSRIVK | 170 |

target: CaSla1-D1-D2; test: as above
Method in brief: as §1

| Binder | SPOT peptide array binding signal intensity |
| --- | --- |
| HPRFVSPRIPSRIVK | 736 |

target: CaSla1-D3; test: as above
Method in brief: as §1

| Binder | SPOT peptide array binding signal intensity |
| --- | --- |
| HPRFVSPRIPSRIVK | 11.5 |

target: ScAbp1; test: as above
Method in brief: as §1

| Binder | SPOT peptide array binding signal intensity |
| --- | --- |
| HPRFVSPRIPSRIVK | 238 |
